Assay results taken from PubChem BioAssay (EPA / NIEHS).
More than one record can exist for a structure, and the calls need not agree. The source made the active and inactive calls. Rule for the calls: active = hit-call score of the fitted dose curve at least 0.9, where 1 is the maximum; inactive = score below 0.9.

assay: ATG_TGFb_CIS: Attagene CIS-FACTORIAL HepG2 Assay for human Transforming Growth Factor (TGF) (AID 2282967); details: HepG2 Attagene CIS TGFb reporter, mRNA transcription; actives raise or lower the signal
Description: ATG_CIS is a cell-based, multiplexed-readout assay that uses HepG2, a human liver cell line, with measurements taken at 24 hours after chemical dosing in a 24-well plate.ATG_TGFb_CIS is one of 52 assay component(s) measured or calculated from the ATG_CIS assay. It is designed to make measurements of mRNA induction, a form of inducible reporter, as detected with fluorescence intensity signals by Reverse transcription polymerase chain reaction (RT-PCR) and Capillary electrophoresis technology.Data from the assay component ATG_TGFb_CIS was analyzed into 1 assay endpoint. This assay endpoint, ATG_TGFb_CIS, was analyzed with bidirectional fitting relative to DMSO as the negative control and baseline of activity. Using a type of inducible reporter, measures of mRNA for gain or loss-of-signal activity can be used to understand the reporter gene at the transcription factor-level as they relate to the gene TGFB1. Furthermore, this assay endpoint can be referred to as a primary readout, because this assay has produced multiple assay endpoints where this one serves a reporter gene function. To generalize the intended target to other relatable targets, this assay endpoint is annotated to the growth factor intended target family, where the subfamily is transforming growth factor beta.
Human liver HepG2 cells are transiently transfected with multiple reporter transcription units (MRTUs) in 6-well plates using FuGene 6 reagent (Roche; 3 ml FuGene/1 mg DNA). The MRTU constructs are regulated by a cis-regulating element (promoter). […] A major difference between the CIS and TRANS system is that in CIS activities of endogenous TFs are measured, whereas the TRANS assay evaluates changes in activities of exogenous, chimeric NR-Gal4 proteins. […] At the end of 24 hour incubation, total RNA was isolated using TriZol reagent (Invitrogen). The isolated RNA is then reverse-transcribed using oligo(dT) primer and Mo-MLV reverse transcriptase (Invitrogen) with DNAse I (Ambion) treatment for 30 min. The one-tenth of the produced cDNA was amplified by PCR using Taq DNA polymerase (Invitrogen) and two reporter sequence-specific primers. The PCR products were fluorescently labeled by primer extension with 6-arboxyfluorescein (6-FAM) 5'-labeled reporter sequence-specific primer (2 min at 95 C, 20 s at 68 C and 10 min at 72 C) and these products were digested with 5U of HpaI (New England Biolabs) for 2h at 37 C. The fragments were purified using Qiaquick PCR columns (Qiagen), analyzed on an ABI 3130xL genetic analyzer (Applied Biosystems) with peak positions identified by using a set of X-rhodamine (ROX)-labeled MapMarker1000 molecular weight standards (BioVentures). The raw capillary electrophoresis data was processed using Attagraph software (Attagene).

| SMILES | outcome | AC50 |
| --- | --- | --- |
| O=C(NC(=O)c1c(F)cccc1F)Nc1ccc(OC(F)(F)C(F)OC(F)(F)F)c(Cl)c1 (stereo not given) | inactive | – |
| CNC(=O)/C=C(\C)OP(=O)(OC)OC | inactive | – |
| O=S(=O)(O)C(F)(F)C(F)(F)C(F)(F)C(F)(F)C(F)(F)C(F)(F)C(F)(F)C(F)(F)F | inactive | 62.2 µM (active) [middle of 9 runs] |
| [2H]C1([2H])[n+]2ccccc2-c2cccc[n+]2C1([2H])[2H] | inactive | – |
| O=C(Nc1ccccc1)Nc1cnns1 | inactive | – |
| CN1CSC(=S)N(C)C1 | inactive | – |
| CCS(=O)(=O)c1cccnc1S(=O)(=O)NC(=O)Nc1nc(OC)cc(OC)n1 | inactive | – |
| C#CCN1C(=O)COc2cc(F)c(N3C(=O)C4=C(CCCC4)C3=O)cc21 | inactive | – |
| Cc1cc(C)nc(NC(=O)NS(=O)(=O)c2ccccc2C(=O)OC2COC2)n1 | inactive | – |
| CCCN(CCOc1c(Cl)cc(Cl)cc1Cl)C(=O)n1ccnc1 | inactive | – |
| COc1cc(OC)nc(NC(=O)NS(=O)(=O)c2cc(NC=O)ccc2C(=O)N(C)C)n1 | inactive | – |
| CCc1ccc(C(=O)NN(C(=O)c2cc(C)cc(C)c2)C(C)(C)C)cc1 | inactive | – |
| CC(C)OC(=O)Nc1cccc(Cl)c1 | inactive | – |
| N#CN | inactive | – |
| O=[N+]([O-])c1c(Cl)c(Cl)c(Cl)c(Cl)c1Cl | inactive | – |
| O=C1c2ccccc2C(=O)N1SC(Cl)(Cl)Cl | inactive | – |
| CC1(c2ccc(Oc3ccccc3)cc2)OC(=O)N(Nc2ccccc2)C1=O (stereo not given) | inactive | – |
| CCOc1nc(NC)nc(NC(=O)NS(=O)(=O)c2ccccc2C(=O)OC)n1 | inactive | – |
| CNC(=O)CSP(=S)(OC)OC | inactive | – |
| O=S1OCC2C(CO1)C1(Cl)C(Cl)=C(Cl)C2(Cl)C1(Cl)Cl (stereo not given) | inactive | – |

| SMILES | outcome | AC50 |
| --- | --- | --- |
| CNC(=O)Oc1ccccc1OC(C)C | inactive | – |
| O=C(O)C(F)(F)C(F)(F)C(F)(F)C(F)(F)C(F)(F)C(F)(F)C(F)(F)F | inactive | – |
| CCN(CC)C(=O)SCc1ccc(Cl)cc1 | inactive | – |
| C[C@H]1[C@H](c2ccc(Cl)cc2)SC(=O)N1C(=O)NC1CCCCC1 | inactive | – |
| COC(=O)c1ccccc1S(=O)(=O)NC(=O)Nc1nc(C)nc(OC)n1 | inactive | – |
| CCC(C)(NC(=O)c1cc(Cl)c(C)c(Cl)c1)C(=O)CCl (stereo not given) | inactive | – |
| COC(=O)c1ccccc1CS(=O)(=O)NC(=O)Nc1nc(OC)cc(OC)n1 | inactive | – |
| CCOCN(C(=O)CCl)c1c(C)cccc1CC | inactive | – |
| ClC1C(Cl)C(Cl)C(Cl)C(Cl)C1Cl (stereo not given) | inactive | – |
| COP(=S)(OC)Oc1ccc([N+](=O)[O-])cc1 | inactive | – |
| CCC(C)Nc1c([N+](=O)[O-])cc(C(C)(C)C)cc1[N+](=O)[O-] (stereo not given) | inactive | – |
| COP(=O)(OC)OC=C(Cl)Cl | inactive | – |
| O=C(O)CCCOc1ccc(Cl)cc1Cl | inactive | – |
| O=C(O)COc1ccc(Cl)cc1Cl | inactive | – |
| CCOC1Oc2ccc(OS(C)(=O)=O)cc2C1(C)C (stereo not given) | inactive | – |
| COc1nn(CSP(=S)(OC)OC)c(=O)s1 | inactive | – |
| N#Cc1c(Cl)c(Cl)c(Cl)c(C#N)c1Cl | inactive | – |
| CC(C)(C)C(O)/C(=C\c1ccc(Cl)cc1Cl)n1cncn1 (stereo not given) | inactive | – |
| Cc1[nH]c(=O)n(C(C)(C)C)c(=O)c1Cl | – | 28.7 µM (active) |
